Test results as given in PubChem BioAssay AID1159580 (chemical genetic matrix, 2015).
Where “and” joins values, the source holds several entries; their conditions need not be identical. Equal entries are not always repeated. Screen size: about 5,500 compounds; about 2,000 (36%) were called active. Not shown: some 18% with an inconclusive outcome. No stated cut-off is given here; in the data, active means normalized growth mostly below about 0.91 (no sharp cut-off); inconclusive means no clear call, values can overlap the other calls; inactive means mostly above about 0.92. The list shows a part of the results.

Assay: chemical genetic growth profiling, strain panel (AID 1159580);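 further: tested at 20 µM; growth read once vehicle control cultures reached saturation at 30 °C; 1 = growth at the plate median or of vehicle wells; lower values mean less growth of the strain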
Conditions: S. cerevisiae deletion strains, growth OD
[1] = locus YGR229C, strain SMI1, hits give low values
[2] = locus YMR307W, strain GAS1, hits give low values
[3] = locus YPL055C, strain LGE1, hits give low values

Measured: normalized growth

Oc1ccc(Cn2cc[nH]c2=S)cc1
active: locus YNL197C, strain WHI3, hits give low values 0.477 | locus YOR083W, strain WHI5 (second series), hits give low values 0.681
inactive: locus YAL040C, strain CLN3, hits give low values 0.993 | locus YCL061C, strain MRC1 (second series), hits give low values 1.01 | locus YDR363W, strain ESC2, hits give low values 1 | locus YER002W, strain NOP16, hits give low values 1.03 | [1] 0.986 | [2] 1 | locus YNL175C, strain NOP13, hits give low values 1 | locus YNL224C, strain SQS1, hits give low values 0.999 | [3] 1.01

Cn1cc[nH]c1=S
inactive: locus YAL021C, strain ccr4, hits give low values 0.981 | locus YAL026C, strain drs2, hits give low values 0.99 | locus YAL030W, strain snc1, hits give low values 0.99 | locus YBL061C, strain skt5, hits give low values 0.99 | locus YBR009C, strain hhf1, hits give low values 1.03 | locus YBR021W, strain FUR4, hits give low values 0.991 | locus YBR023C, strain chs3, hits give low values 0.98 | locus YBR171W, strain sec66, hits give low values 0.99 | locus YBR229C, strain ROT2, hits give low values 1.01 | locus YBR231C, strain swc5, hits give low values 1 | locus YBR279W, strain paf1, hits give low values 0.974 | locus YCL011C, strain gbp2, hits give low values 0.967 | locus YCL016C, strain dcc1, hits give low values 0.963 | locus YCL029C, strain bik1, hits give low values 0.976 | locus YCL069W, strain vba3, hits give low values 0.999 | locus YCR088W, strain abp1, hits give low values 0.991 | locus YDL005C, strain med2, hits give low values 0.963 | locus YDL035C, strain GPR1, hits give low values 1.01 | locus YDL040C, strain nat1, hits give low values 0.989 | locus YDL074C, strain BRE1, hits give low values 1.02 | locus YDL101C, strain DUN1, hits give low values 0.996 | locus YDL185W, strain tfp1, hits give low values 0.935 | locus YDL192W, strain arf1, hits give low values 0.971 | locus YDR001C, strain nth1, hits give low values 0.989 | locus YDR069C, strain doa4, hits give low values 1.01 | locus YDR101C, strain arx1, hits give low values 1.02 | locus YDR137W, strain rgp1, hits give low values 0.985 | locus YDR159W, strain sac3, hits give low values 0.974 | locus YDR162C, strain NBP2, hits give low values 1.01 | locus YDR195W, strain ref2 0.99 | locus YDR297W, strain sur2, hits give low values 1.01 | locus YDR318W, strain mcm21, hits give low values 0.968 | locus YDR334W, strain swr1, hits give low values 0.973 | locus YDR335W, strain msn5, hits give low values 1 | locus YDR388W, hits give low values 0.991 | locus YDR392W, strain spt3, hits give low values 0.887 | locus YDR502C, strain sam2, hits give low values 0.993 | locus YEL003W, strain gim4, hits give low values 1 | locus YEL037C, strain rad23, hits give low values 0.98 | locus YEL061C, strain CIN8 (second series), hits give low values 0.984 | locus YEL061C, strain CIN8, hits give low values 0.985 | locus YER015W, strain faa2, hits give low values 0.993 | locus YER016W, strain bim1, hits give low values 0.978 | locus YER110C, hits give low values 0.967 | locus YER111C, strain swi4, hits give low values 0.967 | locus YER155C, strain BEM2 (second series), hits give low values 0.976 | locus YER155C, strain BEM2, hits give low values 1 | locus YER167W, strain BCK2, hits give low values 1 | locus YFR010W, strain ubp6, hits give low values 1.01 | locus YGL078C, strain dbp3, hits give low values 0.956 | locus YGL086W, strain mad1, hits give low values 1.01 | locus YGL167C, strain pmr1, hits give low values 0.992 | locus YGL173C, strain kem1, hits give low values 0.987 | locus YGL227W, strain vid30, hits give low values 1.01 | locus YGL240W, strain doc1, hits give low values 0.981 | locus YGL248W, strain PDE1, hits give low values 1 | locus YGL253W, strain hxk2, hits give low values 0.97 | locus YGR078C, strain PAC10, hits give low values 1 | locus YGR135W, strain pre9, hits give low values 0.938 | [1] 1.01 | locus YGR252W, strain gcn5, hits give low values 0.958 | locus YHR013C, strain ard1, hits give low values 0.949 | locus YHR027C, strain rpn1, hits give low values 1 | locus YHR030C, strain SLT2, hits give low values 0.997 and 1.04 | locus YHR079C, strain IRE1 (second series), hits give low values 0.971 | locus YHR079C, strain IRE1, hits give low values 1.04 | locus YHR094C, strain hxt1, hits give low values 0.992 | locus YHR129C, strain ARP1, hits give low values 1.01 | locus YHR142W, strain chs7, hits give low values 0.981 | locus YHR200W, strain rpn10, hits give low values 0.971 | locus YIL066C, strain RNR3, hits give low values 1.01 | locus YIL073C, strain SPO22, hits give low values 0.929 | locus YIL125W, strain kgd1, hits give low values 0.986 | locus YIR030C, strain dcg1, hits give low values 0.964 | locus YJL092W, strain hpr5, hits give low values 1 | locus YJL095W, strain BCK1 (second series), hits give low values 0.988 | locus YJL095W, strain BCK1, hits give low values 0.991 and 1.03 | locus YJL115W, strain asf1, hits give low values 0.988 | locus YJL129C, strain trk1, hits give low values 0.963 | locus YJL134W, strain LCB3, hits give low values 0.999 | locus YJL154C, strain vps35, hits give low values 0.984 | locus YJL164C, strain tpk1, hits give low values 1.02 | locus YJL166W, strain qcr8, hits give low values 1.03 | locus YJL168C, strain set2, hits give low values 0.984 | locus YJL187C, strain SWE1 (second series), hits give low values 1 | locus YJR043C, strain POL32, hits give low values 1.02 | locus YJR066W, strain TOR1, hits give low values 0.991 | locus YJR075W, strain HOC1, hits give low values 0.997 | locus YKL009W, strain mrt4, hits give low values 0.966 | locus YKL068W, hits give low values 0.987 | locus YKL085W, strain MDH1 (second series), hits give low values 0.967 | locus YKL085W, strain MDH1, hits give low values 0.967 | locus YKL160W, strain elf1, hits give low values 0.952 | locus YKL190W, strain CNB1, hits give low values 0.985 | locus YKR001C, strain vps1, hits give low values 0.996 | locus YKR026C, strain gcn3, hits give low values 0.985 | locus YKR091W, strain srl3, hits give low values 0.983 | locus YLL001W, strain dnm1, hits give low values 1 | locus YLL026W, hits give low values 1 | locus YLL041C, strain sdh2, hits give low values 1.01 | locus YLR027C, strain aat2, hits give low values 0.991 | locus YLR039C, strain RIC1, hits give low values 0.879 | locus YLR058C, strain SHM2, hits give low values 1 | locus YLR102C, strain apc9, hits give low values 0.972 | locus YLR113W, strain HOG1, hits give low values 1.03 | locus YLR221C, strain rsa3, hits give low values 1.04 | locus YLR258W, strain gsy2, hits give low values 0.979 | locus YLR262C, strain YPT6 (second series), hits give low values 1.06 | locus YLR262C, strain YPT6, hits give low values 0.995 | locus YLR268W, strain sec22, hits give low values 0.981 | locus YLR320W, strain mms22, hits give low values 0.999 | locus YLR330W, strain CHS5, hits give low values 0.995 | locus YLR342W, strain FKS1 (second series), hits give low values 1.01 | locus YLR342W, strain FKS1, hits give low values 0.97 | locus YLR357W, strain rsc2, hits give low values 0.98 | locus YLR370C, strain arc18, hits give low values 0.978 | locus YLR371W, strain rom2, hits give low values 0.983 | locus YLR384C, strain iki3, hits give low values 0.997 | locus YLR418C, strain cdc73, hits give low values 0.965 | locus YML016C, strain PPZ1, hits give low values 1.01 | locus YML032C, strain rad52, hits give low values 0.994 | locus YML120C, strain ndi1, hits give low values 1.01 | locus YML124C, strain tub3, hits give low values 0.977 | locus YMR058W, strain fet3, hits give low values 0.995 | locus YMR078C, strain ctf18, hits give low values 0.96 | locus YMR125W, strain sto1, hits give low values 0.973 | locus YMR129W, hits give low values 1 | locus YMR205C, strain PFK2, hits give low values 0.984 | locus YMR223W, strain ubp8, hits give low values 0.952 | locus YMR231W, strain pep5, hits give low values 0.981 | [2] 1.05 | locus YNL067W, strain RPL9B, hits give low values 0.997 | locus YNL071W, strain lat1, hits give low values 0.989 | locus YNL153C, strain GIM3, hits give low values 1.01 | locus YNL183C, strain NPR1, hits give low values 0.993 | locus YNL209W, strain ssb2, hits give low values 0.979 | locus YNL233W, strain BNI4, hits give low values 1 | locus YNL248C, strain rpa49, hits give low values 0.965 | locus YNL250W, strain rad50, hits give low values 0.964 | locus YNL271C, strain bni1, hits give low values 0.97 | locus YNL298W, strain CLA4, hits give low values 0.946 | locus YNL307C, strain MCK1, hits give low values 0.982 | locus YNL322C, strain KRE1 (second series), hits give low values 0.966 | locus YNR049C, strain mso1, hits give low values 0.998 | locus YNR052C, strain pop2, hits give low values 0.962 | locus YOL006C, strain TOP1, hits give low values 0.987 | locus YOL012C, strain htz1 0.891 | locus YOL147C, strain pex11, hits give low values 0.973 | locus YOR001W, strain rrp6, hits give low values 1.03 | locus YOR061W, strain CKA2, hits give low values 1 | locus YOR069W, strain VPS5, hits give low values 1.01 | locus YOR070C, strain gyp1, hits give low values 0.994 | locus YOR080W, strain dia2, hits give low values 1 | locus YOR083W, strain WHI5, hits give low values 0.922 | locus YOR106W, strain vam3, hits give low values 0.977 | locus YOR136W, strain idh2, hits give low values 0.987 | locus YOR144C, strain elg1, hits give low values 0.986 | locus YOR184W, strain ser1, hits give low values 0.974 | locus YOR231W, strain MKK1, hits give low values 1.04 | locus YOR265W, strain rbl2, hits give low values 0.997 | locus YOR270C, strain vph1, hits give low values 1.07 | locus YOR290C, strain snf2, hits give low values 0.955 | locus YOR316C, strain cot1, hits give low values 0.974 | locus YPL051W, strain arl3, hits give low values 0.98 | [3] 0.999 | locus YPL078C, strain atp4, hits give low values 1 | locus YPL106C, strain sse1, hits give low values 0.965 | locus YPL240C, strain hsp82, hits give low values 1.02 | locus YPL241C, strain CIN2, hits give low values 1 | locus YPL256C, strain CLN2, hits give low values 1.06 | locus YPR119W, strain clb2, hits give low values 0.968 | locus YPR141C, strain kar3, hits give low values 0.977 | locus YPR163C, strain tif3, hits give low values 0.976 | locus YPR167C, strain met16, hits give low values 0.983 | strain wtn01, hits give low values 0.97
